The campaign covered roughly 300,000 compounds. About 2,700 (0.9%) were called active. Shown is part of a subset that was picked to be rich in actives. Values without a mark were called inactive.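 Rule for the calls: active = mean inhibition of at least 30% with at least half of replicates also reaching 30%; inconclusive = no clear call, values can overlap the other calls; inactive = the rest.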

In the test the target is Golgi-associated PDZ and coiled-coil motif-containing protein (Homo sapiens) (UniProt Q9HD26). Kind of test: blockade of CAL PDZ-reporter peptide interaction – biochemical, fluorescence polarization, untagged CAL PDZ, HTS, primary screen (AID 602252).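 Note: 0% = DMSO neutral control and 100% = excess unlabeled competitor peptide PRC23.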 Conditions: purified CAL PDZ, TMR-peptide fluorescence polarization, 1 h; at 24.9 µM; hits give high values.
One may read the inhibition as the relative decrease from the control value, in per cent. As to `COCCN1C(=O)c2oc3c(C)cc(C)cc3c(=O)c2C1c1cccc(O)c1` (configuration not stated), the inhibition was 47.9% (active). For the molecule `O=C(Nc1cccc(-c2nnc(-c3ccccc3)o2)c1)C1CCCO1` (configuration not stated), the inhibition is -1.93%. `Cc1cc(C(=O)COc2ccc(Br)cc2F)c(C)n1C1CC1`: the inhibition was -6.1%. Consider `Cc1c(NC(=O)Nc2ccccc2)cccc1[N+](=O)[O-]`, for which the inhibition was -0.291%.

`Cn1c(CCC(=O)Nc2ccccc2F)nnc1SCC(=O)Nc1ccccc1Cl`: the inhibition was 63.9% (active). As for `COc1ccc2c(c1)C(=O)CC(c1ccccc1)O2` (configuration not stated), the inhibition was 16.3%. For `COc1cc(C(=O)OCC(=O)NC23CC4CC(CC(C4)C2)C3)cc(OC)c1OC`, the inhibition was -3.34%. For `O=C(NC1CCCCC1)N1CCc2[nH]c3ccccc3c2C1` the value was 73.4% (active); for `O=C(Nc1ccc(NC(=O)c2ccccc2F)cc1)c1ccccc1F`, 4.51%; for `O=C(NC(=S)Nc1ccc(NC(=O)c2cccs2)cc1)c1ccc([N+](=O)[O-])cc1`, -2.58%. For the molecule `CCOc1nc(OCC)nc(-n2cc(-c3ccccc3)nn2)n1`, the inhibition was 145% (active). Take `COc1cc(C(=O)CCc2ccc3c(c2)OCO3)cc(OC)c1OC`: the inhibition was -5.96%. Turning to `CCCCNC(=O)C(C)N(CCN(C)C)C(=O)CCCCCN1C(=O)NC(c2ccc(Cl)cc2)C(C(=O)OCc2ccccc2)=C1C` (configuration not stated), the inhibition is -7.11%. `CN(Cc1nc2ccc(F)cc2[nH]1)Cc1nc(CC2CC2)no1`: the inhibition was -5.2%. For `O=c1c(Cl)c(NC2CC2)cnn1-c1ccccc1` the value was -0.978%. On to `CNN/C(N=Cc1ccc([N+](=O)[O-])s1)=N\S(=O)(=O)c1cc(C)c(Cl)cc1SCc1ccccc1`, for which the inhibition is 66.8% (active). Take `O=C(Nc1ccc(Cl)cc1)N1CCc2[nH]c3ccccc3c2C1`: the inhibition was -12.5%. For `O=C(COc1ccccc1F)Nc1nc(-c2ccccn2)cs1`, the inhibition was -7.77%. For `O=C(COc1ccc(/C=N/NC(=O)c2ccc(O)cc2)cc1)Nc1ccc([N+](=O)[O-])cc1` the value was -1.35%; for `CC(C)(C)OC(=O)C[C@@H]1C/C=C\C[C@@H](CC(=O)N[C@H](CO)Cc2ccccc2)C(=O)NCCOC1=O`, -9.11%; for `CCOC(=O)c1sc2nc(CSCC(=O)OCc3ccc(C(=O)OC)o3)[nH]c(=O)c2c1C`, -1.2%. For `CC(C)N(Cc1nnc(-c2ccccc2Br)o1)C(=O)c1cc(Cl)nc2ccccc12` the value was 2.14%; for `CSc1ccccc1NC(=O)c1cc(Cl)sc1Cl`, 35% (active); for `Cc1ccc(C(=O)N2CCN(C(=O)N3CCOCC3)CC2)cc1`, -4.62%. Consider `Cc1cccc(OCC(=O)Nc2ccc(C(=O)O)cc2NC(=O)COc2cccc(C)c2)c1`, for which the inhibition was -0.14%.

On to `S=C(c1ccccc1)N1CCCC1`, for which the inhibition was -2.69%. Regarding `O=C1/C(=C\c2ccc(O)cc2)CCC1CNc1ccc(Cl)cc1` (configuration not stated), the inhibition was -2.09%. The value for `CCc1ccccc1NC(=O)c1ccc2c(c1)CCN2S(C)(=O)=O` was 40% (active); that for `COc1ccc2oc(N)nc2c1` was -0.189%; that for `COc1ccc(C2CC(=O)NC(=O)C2)cc1` was -5.54%. As for `Nc1ncnc2c1ncn2[C@@H]1O[C@H](CNS(=O)(=O)c2ccc(-c3ccno3)s2)[C@@H](O)[C@H]1O`, the inhibition is -0.947%. Turning to `O=C(Nc1cccc(S(=O)(=O)N2CCOCC2)c1)C12CC3CC(CC(C3)C1)C2`, the inhibition is -2.14%. With `COc1ccc2c(c1)[C@H]1[C@H](CO2)[C@H](c2ccccc2)[C@]2(C)C(=O)Nc3cc(F)c(F)cc3C(=O)N12`, the inhibition is -3.04%. For `CCCCNC(=O)C(C)N(CCN(C)C)C(=O)CCCN1C(=O)NC(c2ccc(Cl)cc2)C(C(=O)OCc2ccccc2)=C1C` (configuration not stated), the inhibition is -4.12%. On to `CCOC(=O)CSc1nnc(NC(=O)c2cccc(S(=O)(=O)N3CCCCC3)c2)s1`, for which the inhibition is -0.488%. For `CC(C)N(C(=O)[C@H]1C[C@H](CC(=O)NCCC2=CCCCC2)C(=O)N2CCc3c([nH]c4cc(CCC(=O)N(C)C)ccc34)[C@]12C)C(C)C`, the inhibition is -1.76%.

Regarding `CC[C@]12c3[nH]c4cc(CCC(=O)N(C)C)ccc4c3CCN1C(=O)[C@@H](CC(=O)NCC13CC4CC(CC(C4)C1)C3)C[C@@H]2C(=O)N1CCN(C(=O)C2CC2)CC1`, the inhibition is 5.74%. For `COc1ccc(Nc2ncnc3sc(C)cc23)cc1` the value was 0.276%. For `CCN1CCC(O)(/C=C/c2ccc(C)cc2)C(C(=O)/C=C/c2ccc(C)cc2)C1` (configuration not stated) the value was 8.48%. `NN=C(NN=Cc1ccccc1)c1ccccc1`: the inhibition is -2.94%. For the molecule `COc1ccc(C2=Nn3c(nnc3-c3ccccc3OC)SC2)cc1OC1CCCC1`, the inhibition is -2.41%. Take `COc1ccc2c(CC(=O)Nc3nnc(C4CC4)s3)coc2c1`: the inhibition was -1.76%. Turning to `CC(C)(C)OC(=O)N(Cc1ccccc1)Cc1ccc(OCc2cccc(NC(=O)c3ccccc3)c2)cc1`, the inhibition is -1.04%. For `Cc1cccc(NC(=O)/C(=C\c2ccco2)NC(=O)c2ccccc2)c1`, the inhibition is 79.4% (active). The value for `O=C1C(Cl)=C(Oc2ccccc2)C(=O)c2ccccc21` was 6.75%; that for `COc1cc(OC)c(C(=O)NNC(=O)c2ccc(NS(=O)(=O)c3cccs3)cc2)cc1OC` was -2.8%; that for `CSc1ccccc1NC(=O)c1cnc2sc(C)cn2c1=O` was -2.14%. In the case of `c1ccc(C(=NNc2nc3ccccc3s2)c2ccccn2)cc1`, the inhibition is 10.3%. Turning to `Cc1ccc(S(=O)(=O)NC[C@H]2O[C@@H](n3cnc4c(N)ncnc43)[C@H](O)[C@@H]2O)s1`, the inhibition was -0.852%.

As to `Cc1ccc(CNC(=O)Cn2cnc3c(NCc4ccccc4)ncnc32)o1`, the inhibition is -0.092%. Take `O=C(CNC(=O)c1ccccc1F)c1ccc(Br)cc1`: the inhibition was 57.3% (active). `Cc1c(NC(=O)CCCOc2ccccc2)cccc1[N+](=O)[O-]`: the inhibition was 47.4% (active). For `COc1ccc(CNC(=O)COc2ccccc2C(=O)c2cnn(-c3ccccc3)c2)cc1OC` the value was -9.89%; for `CN(C)S(=O)(=O)c1cccc(NC(=S)NCc2ccc3c(c2)OCO3)c1`, -4.92%. For `CCCCN1CC(COCc2ccccc2)OCCS1(=O)=O` (configuration not stated) the value was -4.9%; for `NC(=O)C1(N2CCCC2)CCN(Cc2ccccc2)CC1`, -1.05%. As for `COC(=O)[C@]1(Cc2ccccc2)N[C@H](CN(C)S(=O)(=O)c2ccc(OC(F)(F)F)cc2)[C@@H]2C(=O)N(C)C(=O)[C@@H]21`, the inhibition was -4.26%. Turning to `O=C(Cn1c(-c2cscn2)nc2ccccc21)Nc1ccc(Cl)cc1`, the inhibition is -17.7%. For the molecule `CN1c2ccc(C=O)c3c(C=O)ccc(c23)N(C)C1(C)C`, the inhibition was 67% (active). As for `Cc1cccc(NC(=S)N2CCC(C(=O)c3ccc(F)cc3)CC2)c1`, the inhibition was -2.74%. On to `C=CCOc1ccc(/C=C2/C(=O)ON=C2C)cc1OCC`, for which the inhibition was -3%.

`CCOC(=O)C1CCCN(C(=O)C2CCN(S(=O)(=O)c3ccc(Cl)c(C(F)(F)F)c3)CC2)C1` (configuration not stated): the inhibition was -2.17%.

Regarding `CCOC(=O)c1sc(NC(=O)c2cc(S(=O)(=O)N3CCOCC3)ccc2C)nc1C`, the inhibition was -2.78%. The value for `CCCCCc1ccc(-c2cn(Cc3ccc4ccccc4c3)nn2)cc1` was -1.31%. Regarding `COc1cc(C2c3cc4c(cc3C(O)C3COC(=O)C23)OCO4)cc(OC)c1OC` (configuration not stated), the inhibition is -1.27%.

In the case of `O=C(N/N=C/c1ccc(OC(=O)c2ccccc2Cl)cc1)c1ccc(O)cc1`, the inhibition is -4.63%. `CCC1([N+](=O)[O-])COC(c2ccc(C(C)C)cc2)OC1` (configuration not stated): the inhibition is 2.08%. For `O=C(N/N=C1\CCSC1)c1cc(Cl)ccc1O` the value was 39.8% (active). For `O=C(Nc1nnc(SCc2ccccc2Cl)s1)c1cccc([N+](=O)[O-])c1`, the inhibition is -3.54%. For `O=C(Cn1cnc2c(cnn2-c2ccccc2)c1=O)NCc1ccccc1`, the inhibition is 2.18%. As to `O=C(CNCCO)NC12CC3CC(CC(C3)C1)C2`, the inhibition is 40.5% (active). For the molecule `Cc1ccc(S(=O)(=O)N2CCN(C(=O)Cn3c(=O)cnc4ccccc43)CC2)c(C)c1`, the inhibition is -10.5%. For `CCO[C@H]1OC(C(=O)N2CCCCCCC2)=C[C@@H](c2ccc(C(F)(F)F)cc2)[C@@H]1CCCO` the value was -1.81%; for `CN(C)c1ccc(CSc2ccccc2)cc1`, -6.85%. In the case of `Nn1c(Cc2cccc3ccccc23)nnc1SCC(=O)N1CC(=O)Nc2ccccc21`, the inhibition was 1.45%. Regarding `CCOC(=O)c1c(NC(=S)NC(=O)c2ccco2)sc2c1CCCC2`, the inhibition was 58.9% (active). With `CS(=O)(=O)c1sc(C(=O)NC(=S)Nc2ccc(OC(F)(F)F)cc2)c2c1C=CCC2`, the inhibition is 106% (active).

On to `COc1ccc(C)cc1NC(=O)CSc1nnc(CC(=O)Nc2ccccc2F)n1C`, for which the inhibition is -5.79%. Regarding `CSCCC1NC(=O)N(CC(=O)Nc2cccc(S(=O)(=O)N3CCCCCC3)c2)C1=O` (configuration not stated), the inhibition was -13.3%. `CCN1CCN(CCNC(=O)c2ccc(/C=C3/Sc4ccccc4N(Cc4cccc(C)c4)C3=O)cc2)CC1`: the inhibition is -8.21%. For `COc1cc(/C=C2/C(=O)ON=C2C)ccc1OCc1cccc(F)c1`, the inhibition was 40.4% (active). Consider `O=C(NC(=S)Nc1ccc(Br)cc1F)C1CCCCC1`, for which the inhibition was -6.68%. Regarding `O=C1CC2(CCCC2)C(=O)N1CN1CCN(S(=O)(=O)c2ccc(F)cc2F)CC1`, the inhibition was -4.29%. Take `COc1ccc(Cc2nnc(NC(=O)c3ccc(OC)cc3OC)s2)cc1`: the inhibition was -2.81%. For `O=C1/C(=C\c2ccc([N+](=O)[O-])cc2)CS(=O)(=O)C/C1=C/c1ccc([N+](=O)[O-])cc1`, the inhibition is -4.54%.

Turning to `COc1cccc(/C=C2\SC(=N)N(c3ccc(F)cc3)C2=O)c1`, the inhibition was 161% (active).

`COc1ccccc1C(=O)Nc1ccc(C)c(S(=O)(=O)N2CCCCC2)c1`: the inhibition was -7.43%. The value for `O=S(=O)(Nc1ccc2ccccc2c1)N1CCCCC1` was -5.99%; that for `COc1ccc(CN2C(CC(=O)Nc3cccnc3)c3ccc(C(F)(F)F)cc3S2(=O)=O)cc1` (configuration not stated) was -6.01%; that for `CC(C)N(C(=O)CSc1nnc(NC2CC2)s1)c1ccccc1` was 31.5% (active). Take `OCCC1CN(Cc2ccc3nsnc3c2)CCN1C1CCCCC1` (configuration not stated): the inhibition was 77% (active). In the case of `O=C(COC(=O)COc1cccc(F)c1)NCC1CCCCC1`, the inhibition was -0.678%. Turning to `CCOC(=O)C(=O)Nc1nc(-c2ccccc2)c(CC)s1`, the inhibition is 65.4% (active). Regarding `O=Cc1ccc(Oc2cccc(C(F)(F)F)c2)nc1`, the inhibition was 2.04%. For the molecule `CC(C)CNS(=O)(=O)c1ccc(CCC(=O)NCc2ccc(Cl)cc2)cc1`, the inhibition is 0.426%. Turning to `C/C(=N/NC(=O)c1cc(Cl)ccc1O)C12CC3CC(CC(C3)C1)C2`, the inhibition is 0.948%.

Take `CN(C(=O)c1cccc(NC(=O)Cc2ccc(NC(=O)C3CCN(C(=O)C4CCCCC4)CC3)cc2)c1)C1CCC1`: the inhibition is -2.99%.

(Values after PubChem BioAssay AID602252 (Broad Institute, 2012).)
